Structures are written as SMILES. Inconclusive results are not listed. Entries that show only a call come without a potency. Active and inactive are the calls of the source. Calls follow the shape of the dose curve; as a rule, active = well fitted inhibition curve with a large enough effect; inconclusive = small, poorly fitted or top-dose-only effect; inactive = flat fitted curve, though single readings scatter.

Chain of Calcium and integrin-binding protein 1 (Homo sapiens) (Q99828 whole entry, looked up): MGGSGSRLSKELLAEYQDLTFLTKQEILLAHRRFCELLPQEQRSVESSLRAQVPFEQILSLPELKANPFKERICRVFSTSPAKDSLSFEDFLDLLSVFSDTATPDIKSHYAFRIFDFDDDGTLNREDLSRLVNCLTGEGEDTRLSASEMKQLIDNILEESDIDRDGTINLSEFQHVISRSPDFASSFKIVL

The target in the test is Calcium and integrin-binding protein 1 (Homo sapiens) (UniProt Q99828). Briefly: Primary qHTS for Identification of Calcium Integrin Binding Protein 1 (CIB1) Competitor (AID 1508620).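 Also: GST tagged CIB1 binding a fluorescein labelled alphaIIb integrin peptide tracer; top concentration of the series differs between compounds.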 Particulars: CIB1-GST / FITC-alphaIIb peptide fluorescence polarization; series mostly up to 114 µM. In short, it runs like this:
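CIB1-GST (1 uM final) and compound incubated 15 min at room temperature before adding FITC-alphaIIb peptide tracer (100 nM final). Competition for binding read by fluorescence polarization (ex 480, em 540) after another 15 min at room temperature.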
As to `Cc1ccc(C(=O)NC2CCN(C#N)CC2)cc1`, the Potency entry was “inactive”. In the case of `O=C(Cc1ccc(Cl)c(Cl)c1)Nc1ccc([S+](=O)([O-])Nc2ccc([N+](=O)[O-])cc2)cc1`, the Potency result was “inactive”. For the molecule `COc1ccc(C2c3c(nc(Cc4ccccc4)[nH]c3=O)Oc3ccc4ccccc4c32)cc1OC` (centres undefined), the Potency result is “inactive”. Take `NC(=O)C1CCN(c2ncc(-c3cccc(N4CCCC4)c3)s2)CC1`: the Potency entry was “inactive”.

With `Cc1cc2c(s1)c1cnn(Cc3ccc(Cl)c(F)c3)c(=O)c1n2C`, the Potency entry is “inactive”.

As for `COc1ccccc1-c1csc2ncnc(Sc3nnnn3C)c12`, the Potency entry is “inactive”.

Take `O=C(NCCc1nc2ccccc2n1CCOc1cccc([N+](=O)[O-])c1)C1CCCCC1`: the Potency result was “inactive”. Regarding `O=C1c2ccccc2C(=O)N1c1cccc(O)c1`, the Potency result was “inactive”.

For the molecule `CCCCNC(=O)c1ccc2c(c1)ncn2-c1cccc(C)c1`, the Potency entry is “inactive”.

On to `Cc1ccnc(NC(=S)N2CCN(c3ccc(Br)cc3)CC2)c1`, for which the Potency result was “inactive”. In the case of `COc1cccc(CNc2ccc(S(=O)(=O)Nc3nccs3)cc2)c1`, the Potency result is “inactive”.

Regarding `S=C(Nc1ccc(Cl)c(Cl)c1)Nc1nnc(-c2ccncc2)o1`, the Potency result is “inactive”. The same measure for `Cc1c([S+](=O)([O-])N2CCN([S+](=O)([O-])c3c(F)cccc3F)CC2)sc2ccc(Cl)cc12`: “inactive”; for `COc1ccc(C2Nc3ccccc3C(=O)N2Cc2ccccc2OC)cc1COc1ccc(NC(C)=O)cc1` (centres undefined): “inactive”.

Take `CS(=O)(=O)c1ccc(C(=O)OCC(=O)N2CCN(C3CCCCC3)CC2)cc1[N+](=O)[O-]`: the Potency result was “inactive”. Next, `c1nc(NCC2CC2)c2cc(-c3ccc4c(c3)OCO4)ccc2n1`: “inactive”. Consider `O=C1CCCC2=C1C1(CCCC1)N=C(Nc1nc3cc(Cl)ccc3o1)N2`, for which the Potency entry was “inactive”. As for `NC(=O)C1CCN(c2nc(-c3cc4ccccc4o3)cs2)CC1`, the Potency result is “inactive”. As for `Cc1ccc(NS(=O)(=O)c2ccc3c(c2)N(C)CCO3)cc1C`, the Potency entry was “inactive”. The same measure for `COc1ccc(C2Nc3ccccc3C(=O)N2Cc2cccs2)cc1COc1c(C)cc(NC(C)=O)cc1C` (centres undefined): “inactive”; for `CCc1ccc(NC(=O)c2[nH]c(C)c(C(C)=O)c2C)cc1S(=O)(=O)Nc1ccc(C#N)cc1`: “inactive”; for `O=C1c2ccccc2C(=O)N1c1cc(=O)c2ccccc2[nH]1`: “inactive”.

As for `Cc1ccc(OCCn2c(CCNC(=O)c3cccc(C)c3)nc3ccccc32)cc1`, the Potency result is “inactive”. `NC(=O)C1CCN(c2nc(-c3ccc4c(c3)OCCO4)cs2)CC1`: the Potency entry is “inactive”.

For the molecule `Oc1cc(NCc2ccc(Cl)cc2)cc2cccnc12`, the Potency entry is “inactive”. As to `O=C1Nc2ccccc2/C1=C\c1ccc(O)cc1`, the Potency entry was “inactive”. Turning to `CC(C)(C)OC(=O)Cc1nnc(-c2cc3ccccc3[nH]2)s1`, the Potency result was “inactive”.

With `CC(C)c1ccccc1-c1ncc(F)c(NC2(c3ccc(-c4cccnc4)cc3)CC2)n1`, the Potency entry was “inactive”. Next, `Cc1cc2c(s1)c1cnn(Cc3ccc(Cl)cc3)c(=O)c1n2C`: “inactive”; `COc1cc(OC)c(C(CC(=O)N2CC(C)CC(C)C2)c2ccc3c(c2)OCO3)c(OC)c1` (centres undefined): “inactive”; `Cc1ccc(OCCn2c(CCNC(=O)OC(C)(C)C)nc3ccccc32)cc1`: “inactive”. For the molecule `COc1ccc(N2C[C@]34C=C[C@H](O3)C(C(=O)O)C4C2=O)cc1OC` (some centres undefined), the Potency result was “inactive”.

For `N=c1c2c(ncn1-c1ccccc1)Oc1ccc3ccccc3c1C2c1ccc2c(c1)OCCO2` (centres undefined), the Potency result was “inactive”. On to `Cc1nnc(-c2cnn(C)c2N)n1CCc1ccccc1`, for which the Potency entry was “inactive”. Turning to `O=c1c2ccccc2nc2sc(NCc3ccc(Cc4ccccc4)cc3)nn12`, the Potency entry is “inactive”. Turning to `COc1ccc(C2c3c(nc(C)[nH]c3=O)Oc3ccc4ccccc4c32)cc1OC` (centres undefined), the Potency entry was “inactive”.

Regarding `Brc1cnc2nc(SCc3cccnc3)[nH]c2c1`, the Potency result was “inactive”. As to `Oc1ccc(CCc2ccccc2F)c2cccnc12`, the Potency result is “inactive”. With `CN(C)CCCNC(=O)c1ccc(-c2cnc3c(O)ccc(C(=O)O)c3c2)cc1`, the Potency entry is “inactive”.

The values are drawn from PubChem BioAssay (NCATS).
